AHR activator: AHR activators, primary screen, cell-based, luminescence, luciferase reporter, human; Aryl hydrocarbon receptor (Homo sapiens), P35869; AHR-responsive luciferase reporter cells; activation, % at 5 µM; 2.5% of 320,000 active; AID 2796, 2010; in the data active means activation above about 47%;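 further: 0% = vehicle wells and 100% = reference agonist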
DAX1 inh-1: DAX1 (NR0B1) inhibitors on StAR promoter, primary screen, cell-based, luminescence, SF-1 (NR5A1), full-length DAX-1; HEK293T StAR-luciferase reporter, SF-1/DAX-1 repression relief; inhibition, % at 6.8 µM; 1.1% of 370,000 active;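 active means inhibition above the mean over all tested compounds plus 3 SD, cut at about 3.6% in these data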;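 further: 0% = DAX-1 cells with DMSO and 100% = cells lacking DAX-1 with DMSO; higher inhibition means more luminescence from relief of DAX-1 repression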
hcDAF-12 act: H. contortus DAF-12 nuclear receptor activators, primary screen, cell-based, luminescence, HEK293, lit1-tk-luc reporter. HEK293 hcDAF-12 lit1-tk-luc reporter; 0% DMSO, 100% Δ7-dafachronic acid. activation, % at 6.8 µM. 1.4% of 370,000 active;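 active means activation above the mean of all tested compounds plus 3 SD, cut at about 5.5% in these data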;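 further: 100% = response to 3 µM Δ7-dafachronic acid high control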
DAX1 inh-2: DAX1 (NR0B1) inhibitors, primary screen, cell-based, HEK293, Gal4-DAX1, luciferase luminescence; Nuclear receptor subfamily 0 group B member 1 (Homo sapiens), P51843; HEK293 Gal4-DAX1 luciferase reporter; inhibition, % at 6.75 µM; 0.99% of 340,000 active;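 active means inhibition above the mean over all tested compounds plus 3 SD, cut at about 4.2% in these data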;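 further: 0% = DAX1-transfected cells with DMSO and 100% = empty-vector control cells with DMSO; inhibition shows as a rise in luminescence from relieved DAX1 repression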
Target sequence (P51843 207-470 limits assumed): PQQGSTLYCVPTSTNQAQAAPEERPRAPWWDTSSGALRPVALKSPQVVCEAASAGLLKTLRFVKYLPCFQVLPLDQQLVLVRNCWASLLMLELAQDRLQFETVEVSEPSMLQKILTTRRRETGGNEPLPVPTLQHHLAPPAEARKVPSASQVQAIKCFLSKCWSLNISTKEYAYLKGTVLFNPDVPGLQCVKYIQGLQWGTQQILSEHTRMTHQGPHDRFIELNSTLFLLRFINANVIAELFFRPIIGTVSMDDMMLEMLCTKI
ssDAF-12 act: S. stercoralis DAF-12 nuclear receptor activators, primary screen, cell-based, luminescence, HEK293, GRIP1 co-expression, lit1-tk-luc; activation, % at 6.8 µM; HEK293 ssDAF-12/GRIP1 lit1-tk-luc reporter; % of 3 µM dafachronic acid response; 1% of 370,000 active; Nuclear hormone receptor DAF-12 (Strongyloides stercoralis);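 active means activation above the mean over all tested compounds plus 3 SD, cut at about 0.9% in these data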;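 further: 0% = DMSO-only wells and 100% = 3 µM delta7-dafachronic acid wells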
hgDAF12 agonist: H. glycines DAF-12 receptor agonists, primary screen, cell-based, luminescence, HEK293, GAL4 fusion, UAS-luciferase; Nuclear hormone receptor DAF-12 (Heterodera glycines), GAL4 fusion; HEK293 GAL4-hgDAF12 UAS-luciferase reporter, agonist luminescence; normalized to butyrate control; activation, % at 6.8 µM; 1.8% of 370,000 active;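 active means activation above a cutoff set at the mean of all screened compounds plus 3 SD, cut at about 10% in these data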;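 further: 0% = DMSO wells and 100% = sodium butyrate wells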
The depositor's hits bear a star; / = no result shown. A selection: hits, their analogues and other compounds. The true share with any hit is near 5.7%.

SMILES	AHR activator	DAX1 inh-1	hcDAF-12 act	DAX1 inh-2	ssDAF-12 act	hgDAF12 agonist
CC(=O)Nc1cccc(NC(=O)CSc2ncc(C(=O)Nc3ccc(F)cc3)c(=O)n2C)c1	66*	-1	1	0	-1	-2
Nc1nc2n[nH]nc2c(=O)[nH]1	0	0	2	2	1.5*	1
COc1ccc(OC)c(NC(=O)c2cc3ccccc3cc2OC)c1	7	0	-1	-2	-1	1
NS(=O)(=O)c1cccc(NC(=O)CSc2ncc(C(F)(F)F)cc2Cl)c1	-2	0	-3	-1	-1	-3
COC(=O)c1[nH]c2ccc(C)cc2c1NC(=O)C1=COCCO1	68*	0	1	0	-1	0
O=C1Nc2ccccc2/C1=C/c1ccccc1Cl	59*	-1	2	-1	0	0
COc1ccc(NC(=O)c2cc3cc(OC)ccc3oc2=N)cc1	-7	-1	-1	1	0	-1
O=C(c1cnn(C(=O)c2ccco2)c1)c1ccccc1O	3	0	1	2	0	5
Cc1c(N=c2scc(-c3ccccc3)n2C)c(=O)n(-c2ccccc2)n1C	2	0	1	0	0	2
C=CCn1c(SCC(C)=O)nnc1-c1ccc2ncccc2c1	0	0	-1	4.9*	-1	-2
Cc1cccc(CNC(=O)Cn2ccc3cc(S(=O)(=O)N4CCCCCC4)ccc32)c1	1	-3	-2	-1	-2	-2
C=CCn1c(SCC(=O)NC2CCS(=O)(=O)C2)nnc1-c1cc2c(s1)CCC(CC)C2 (configuration not stated)	2	1	1	0	-1	10
Cc1nc2c(nnn2Cc2c(Cl)cccc2Cl)c(=O)[nH]1	2	0	-2	3	0	-2
C=CCN(CC=C)C(=O)c1ccccc1NC(=O)c1ccccc1C	56*	0	3	1	0	3
COc1ccc(C2CC(c3ccccc3)=NN2c2ccc(N)cc2)cc1 (configuration not stated)	34	2	3	1	0	11*
COc1ccc(N(C(C)=O)c2nc(C)cc(C)c2C#N)c(OC)c1	78*	1	4	2	0	1
CN1CCN(S(=O)(=O)c2cc(Cl)c(Cl)cc2Cl)CC1	1	0	-1	-2	-1	-2
COc1ccc(NC(=O)c2scc(S(=O)(=O)C(C)C)c2N)cc1	7	2	5	2	1.2*	11*
COc1ccc(-c2nnn(CC(=O)N(CCCN3CCOCC3)C(C(=O)NC3CCCC3)c3ccco3)n2)cc1 (configuration not stated)	2	0	-1	5.2*	-1	-2
CC1CCc2c(sc(Nc3nc4c(F)cccc4s3)c2C(N)=O)C1 (configuration not stated)	56*	0	4	0	0	0
O=C1CCCC(O)=C1C1NCCc2ccccc21 (configuration not stated)	-1	1	-1	1	-1	2
COc1ccc(OC)c(Nc2nc(-c3c(C)nc4ncccn34)cs2)c1	22	-1	0	0	-1	-4
O=[N+]([O-])c1ccc(O)c(C2=NNC(c3ccccc3F)C2)c1 (configuration not stated)	12	0	0	-1	-2	3
COc1ccc(Nc2cc(C(=O)N3CCc4ccccc4C3)c3ccccc3n2)c(OC)c1	55*	-2	-1	-2	-1	5
COC(=O)[C@@]1(Cc2ccc(F)cc2)[C@H]2c3cc(C(=O)N(C)C)n(CCCNc4ncc(C(F)(F)F)cc4Cl)c3C[C@H]2CN1C(=O)c1ccccc1	/	1	-2	/	-1	0
SMILES	AHR activator	DAX1 inh-1	hcDAF-12 act	DAX1 inh-2	ssDAF-12 act	hgDAF12 agonist
COc1cccc(OC)c1C(=O)Nc1sc2c(c1C#N)CCC2	54*	0	-2	0	-2	0
Cc1ccsc1/C=N\NC(=O)c1ccc2c(c1)OCO2	22	4.0*	4	2	-1	10
COc1ccc(/C=N/Nc2cc(N3CCCC3)nc(N3CCCC3)n2)cc1	68*	-1	-1	0	-2	1
COc1ccc(C(c2c(C)[nH][nH]c2=O)c2c(C)[nH][nH]c2=O)cc1Br	20	0	1	0	-1	-1
O=C(Nc1nc2nccc(-c3ccccc3)n2n1)C(Cl)(Cl)Cl	54*	1	1	2	-1	-1
COc1cccc(S(=O)(=O)Nc2ccc3c(c2)OCCO3)c1	/	-1	-3	-1	-2	-6
Cc1cc(C)c2c(N)c(C(=O)N/N=C/c3ccccc3)sc2n1	-7	1	0	8.7*	-1	3
O=C(Nc1cccnc1)Nc1ccc(Cl)cc1Cl	48*	0	-2	0	-1	2
O=C(CCN1C(=O)/C(=C\c2cccc(Br)c2)SC1=S)NCCCN1CCOCC1	1	0	6.0*	1	-1	1
N/C(=N\OC(=O)Nc1ccc(Cl)cc1)c1ncc(C(F)(F)F)cc1Cl	1	0	0	0	0	4
CCn1c(SCC(=O)c2cc(OC)ccc2OC)nnc1C(C)C	5	1	3	2	1.2*	3
Cc1ccc(SCC(=O)OCC(=O)NCCCc2ccccc2)cc1	1	1	0	1	-1	1
CC(C)Nc1nc(NC(C)C)nc(N(C)C(N)=O)n1	1	1	-1	1	-1	-1
Cc1ccc(C(=O)N/N=C2\CC3CC=CC23)c(C)c1 (configuration not stated)	3	0	1	5.7*	-1	7
Cc1ccc2nc(SCC(=O)c3ccc(O)cc3O)[nH]c2c1	32	2	5	3	0	11*
COc1cc(C(=O)N/N=C2\CCS(=O)(=O)c3ccc(F)cc32)cc(OC)c1OC	6	-1	0	2	-2	-7
O=C(NNC(=S)Nc1ccccc1)c1ccc2ncccc2c1	-2	2	0	1	-2	7
Cc1nnsc1-c1c(C(=O)N2CCOCC2)c(C)nn1-c1ccc(Cl)cc1	4	0	0	4.8*	-2	-1
COc1cc(N2CCOCC2)ncn1	1	0	0	4.8*	0	1
